Values joined by “and” are separate entries in the source; they are usually repeats but may differ in a detail not shown here. Equal entries are not always repeated. About 2,000 (36%) of roughly 5,500 compounds were called active. Roughly 18% stayed inconclusive and do not appear here. Cut-off read from the data, not from the text of the source: active = normalized growth mostly below about 0.91 (no sharp cut-off); inconclusive = no clear call, values can overlap the other calls; inactive = mostly above about 0.92. The list shows a part of the results.
Assay: chemical genetic growth profiling, strain panel (AID 1159580);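 note: tested at 20 µM; growth read once vehicle control cultures reached saturation at 30 °C; 1 = growth at the plate median or of vehicle wells; lower values mean less growth of the strain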
Details: S. cerevisiae deletion strains, growth OD

Measured: normalized growth

CC(=O)Oc1cc(-c2coc3cc(OC(C)=O)c(OC(C)=O)c(OC(C)=O)c3c2=O)cc(OC(C)=O)c1OC(C)=O
0.179 (active) and 1.03 (inactive): locus YJL095W, strain BCK1, stronger effect = lower value
inactive: locus YAL030W, strain snc1, stronger effect = lower value 0.969 | locus YBR009C, strain hhf1, stronger effect = lower value 0.934 | locus YBR021W, strain FUR4, stronger effect = lower value 0.854 | locus YBR171W, strain sec66, stronger effect = lower value 0.936 | locus YBR279W, strain paf1, stronger effect = lower value 0.937 | locus YCL011C, strain gbp2, stronger effect = lower value 0.93 | locus YCL016C, strain dcc1, stronger effect = lower value 0.948 | locus YCL069W, strain vba3, stronger effect = lower value 0.96 | locus YCR088W, strain abp1, stronger effect = lower value 0.977 | locus YDL005C, strain med2, stronger effect = lower value 0.985 | locus YDL040C, strain nat1, stronger effect = lower value 0.987 | locus YDL185W, strain tfp1, stronger effect = lower value 0.978 | locus YDR001C, strain nth1, stronger effect = lower value 0.977 | locus YDR159W, strain sac3, stronger effect = lower value 0.863 | locus YDR195W, strain ref2 0.947 | locus YDR318W, strain mcm21, stronger effect = lower value 0.967 | locus YDR388W, stronger effect = lower value 0.978 | locus YDR392W, strain spt3, stronger effect = lower value 0.938 | locus YEL061C, strain CIN8 (second series), stronger effect = lower value 0.946 | locus YER016W, strain bim1, stronger effect = lower value 0.972 | locus YER110C, stronger effect = lower value 1.05 | locus YER155C, strain BEM2 (second series), stronger effect = lower value 0.906 | locus YER167W, strain BCK2, stronger effect = lower value 0.949 | locus YGL078C, strain dbp3, stronger effect = lower value 1.01 | locus YGL167C, strain pmr1, stronger effect = lower value 0.956 | locus YGL227W, strain vid30, stronger effect = lower value 0.996 | locus YGL240W, strain doc1, stronger effect = lower value 0.975 | locus YGR252W, strain gcn5, stronger effect = lower value 0.873 | locus YHR013C, strain ard1, stronger effect = lower value 0.877 | locus YHR030C, strain SLT2, stronger effect = lower value 1.05 | locus YHR079C, strain IRE1, stronger effect = lower value 1.07 | locus YHR094C, strain hxt1, stronger effect = lower value 1.03 | locus YIL125W, strain kgd1, stronger effect = lower value 1.03 | locus YIR030C, strain dcg1, stronger effect = lower value 0.974 | locus YJL092W, strain hpr5, stronger effect = lower value 0.964 | locus YJL095W, strain BCK1 (second series), stronger effect = lower value 0.945 | locus YJL115W, strain asf1, stronger effect = lower value 0.978 | locus YJL129C, strain trk1, stronger effect = lower value 0.942 | locus YJL134W, strain LCB3, stronger effect = lower value 0.936 | locus YJL154C, strain vps35, stronger effect = lower value 0.978 | locus YJL166W, strain qcr8, stronger effect = lower value 0.906 | locus YJL168C, strain set2, stronger effect = lower value 1.01 | locus YJL187C, strain SWE1, stronger effect = lower value 0.945 | locus YJR066W, strain TOR1, stronger effect = lower value 0.971
active: locus YAL013W, strain DEP1, stronger effect = lower value 0.67 | locus YAL021C, strain ccr4, stronger effect = lower value 0.81 | locus YAL026C, strain drs2, stronger effect = lower value 0.836 | locus YBL061C, strain skt5, stronger effect = lower value 0.919 | locus YBR023C, strain chs3, stronger effect = lower value 0.841 | locus YBR229C, strain ROT2, stronger effect = lower value 0.89 | locus YBR231C, strain swc5, stronger effect = lower value 0.772 | locus YCL029C, strain bik1, stronger effect = lower value 0.674 | locus YDL035C, strain GPR1, stronger effect = lower value 0.83 | locus YDL074C, strain BRE1, stronger effect = lower value 0.643 | locus YDL101C, strain DUN1, stronger effect = lower value 0.438 | locus YDL192W, strain arf1, stronger effect = lower value 0.899 | locus YDR069C, strain doa4, stronger effect = lower value 0.752 | locus YDR101C, strain arx1, stronger effect = lower value 0.827 | locus YDR137W, strain rgp1, stronger effect = lower value 0.795 | locus YDR162C, strain NBP2, stronger effect = lower value 0.717 | locus YDR297W, strain sur2, stronger effect = lower value 0.914 | locus YDR334W, strain swr1, stronger effect = lower value 0.834 | locus YDR335W, strain msn5, stronger effect = lower value 0.851 | locus YDR502C, strain sam2, stronger effect = lower value 0.898 | locus YEL003W, strain gim4, stronger effect = lower value 0.877 | locus YEL037C, strain rad23, stronger effect = lower value 0.88 | locus YER015W, strain faa2, stronger effect = lower value 0.894 | locus YER111C, strain swi4, stronger effect = lower value 0.469 | locus YER155C, strain BEM2, stronger effect = lower value 0.913 | locus YFR010W, strain ubp6, stronger effect = lower value 0.881 | locus YGL086W, strain mad1, stronger effect = lower value 0.887 | locus YGL173C, strain kem1, stronger effect = lower value 0.85 | locus YGL248W, strain PDE1, stronger effect = lower value 0.845 | locus YGL253W, strain hxk2, stronger effect = lower value 0.862 | locus YGR135W, strain pre9, stronger effect = lower value 0.871 | locus YGR229C, strain SMI1, stronger effect = lower value 0.302 | locus YHR027C, strain rpn1, stronger effect = lower value 0.885 | locus YHR079C, strain IRE1 (second series), stronger effect = lower value 0.794 | locus YHR129C, strain ARP1, stronger effect = lower value 0.844 | locus YHR142W, strain chs7, stronger effect = lower value 0.82 | locus YHR200W, strain rpn10, stronger effect = lower value 0.914 | locus YIL066C, strain RNR3, stronger effect = lower value 0.834 | locus YIL073C, strain SPO22, stronger effect = lower value 0.602 | locus YJL164C, strain tpk1, stronger effect = lower value 0.893 | locus YJL187C, strain SWE1 (second series), stronger effect = lower value 0.273
